Results reported in PubChem BioAssay (NCATS).
Results filed as inconclusive are left out. Active and inactive are the calls of the source. Calls follow the shape of the dose curve; as a rule, active = well fitted cell-killing curve with a large enough effect; inconclusive = small, poorly fitted or top-dose-only effect, or effect the other way; inactive = flat fitted curve, though single readings scatter.

Key:
Experiment in all cases: Primary qHTS to identify gynecologic anti-cancer compounds using libraries of approved drugs and bioactive compounds (AID 1345084); also: nearly all actives have a fitted effect of over 55% in size
Conditions in all cases: Gynecologic cancer cell panel viability, ATPlite luminescence, 48 h; series mostly up to 57.5 µM
C33A = tested on: C33A
In short: (§1)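 ATP-based viability (ATPlite), 1,000 cells/well, 16 h pre-incubation, 48 h compound at 37 C, 5% CO2, 15 min RT before read.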

CAOV3 = tested on: CAOV3
In short: as §1

CASKI = tested on: CASKI
In short: as §1

Measured: Potency

CC1CCC2(C)C(CC(O)C(O)C23CO3)C1(C)CCC1=CC(O)OC1=O (configuration not stated)
inactive: all assays above

Cc1nnc(C(C)C)n1C1CC2CCC(C1)N2CCC(NC(=O)C1CCC(F)(F)CC1)c1ccccc1 (configuration not stated)
inactive: all assays above

CCC1CC2C(C)=CC3CCCCC3C2(C)C2(OC(=O)C(C)(O)OC2=O)O1 (configuration not stated)
inactive: all assays above

C=CC1(C)CC(O)C2(CCC3C(C)(C(=O)O)CCCC3(C)C2=O)C1 (configuration not stated)
inactive: all assays above
